# Measurements published in PubChem BioAssay (EPA / NIEHS).
# Results filed as inconclusive are left out. The source made the active and inactive calls. The calls were made as follows, unless noted: active = hit-call score of the fitted dose curve at least 0.9, where 1 is the maximum; inactive = score below 0.9.
# Key:
# [1] = CCTE_Simmons_MITO_basal_resp_rate: CCTE's HepG2 Seahorse XF Respirometric Screening Assay at Basal Respiratory State, Simmons Lab (AID 2284001); settings: actives raise or lower the signal
# In short: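 Readout is oxygen consumption rate after test compound injection, measured by Seahorse XF in HepG2 cells. Seven concentrations from 125 nM up to 100 uM final are tested, and activity in either direction is fitted against DMSO.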
# [2] = CCTE_Simmons_MITO_max_resp_rate: CCTE's HepG2 Seahorse XF Respirometric Screening Assay at Maximal Respiratory State [uncoupled], Simmons Lab (AID 2284002); settings: actives raise or lower the signal
# In short: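 Uncoupled (FCCP) respiration of HepG2 cells served as the endpoint, with measurements at 6-minute intervals across a 72-minute run and compounds dosed at 7 concentrations up to 100 uM final.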
# [3] = CCTE_Simmons_MITO_inhib_resp_rate: CCTE's HepG2 Seahorse XF Respirometric Screening Assay at Inhibited Respiratory State [full ETC block], Simmons Lab (AID 2284006); settings: actives raise or lower the signal
# In short: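 Seahorse respirometry, HepG2, 72 min total, 6-min mix/measure cycles. Cpd 125 nM–100 uM final ×7, n=3 biological. Sequential FCCP, rotenone/antimycin A; inhibited-respiration OCR, bidirectional fit vs DMSO.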
# [4] = CCTE_Shafer_MEA_acute_spike_number: CCTE's Neural Acute Assay for Total Number of Spikes, Shafer Lab (AID 2284008);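 as to AC50: curve fitted for decrease in spike count so AC50 reflects inhibitors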
# In short: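 Using an adaptive detector set to 8x rms noise, spikes were counted in 40-min windows before and after compound addition (0.03-40 uM) to rat cortical networks at 37 C; the well-level change from baseline was analysed relative to DMSO.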
# [5] = CCTE_Shafer_MEA_acute_firing_rate_mean: CCTE's Neural Acute Assay for Mean Firing Rate, Shafer Lab (AID 2284009);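 also: analyzed for loss of signal so actives lower firing rate relative to DMSO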
# In short: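 Spontaneous spiking of primary rat cortical networks, DIV 13/15, 37 C. Compound 0.03-40 uM, n ≥3 wells; 40 min baseline vs 40 min treated. Endpoint fitted in loss-of-signal direction against DMSO.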
# DIO1 (gene 1733) = assay: CCTE_GLTED_hDIO1: CCTE's human Deiodinase 1 (DIO1) Inhibition Assay, Great Lakes Toxicology and Ecology Division (GLTED) Lab (AID 2283987; active = hit-call score of the fitted dose curve at least 0.9, where 1 is the maximum;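 also: isolated human DIO1 enzyme in a cell-free setup rather than cells; enzyme activity read as free iodide liberated from substrate via Sandell-Kolthoff colorimetry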)
# In short: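 Chemicals are tested on human DIO1 without cells for 3 h. Uninhibited enzyme frees iodide, which speeds cerium(IV) reduction by arsenic and is read by spectrophotometry.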
# [6] = target: Nucleoli Translocation, AR (gene 367) (UniProt P10275); assay: UPITT_HCI_U2OS_AR_TIF2_Nucleoli_Antagonist: University of Pittsburgh U2OS Androgen Receptor-Transcriptional Intermediary Factor 2 (AR-TIF2) Antagonism High Content Imaging Assay for Nucleoli Translocation (AID 2283997; active = hit-call score of the fitted dose curve at least 0.9, where 1 is the maximum)
# In short: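 An antagonist-mode imaging screen: engineered U2OS (AR-RFP, TIF2-GFP) exposed to 20 uM compound, 0.2% DMSO. Activity reflects nucleolar red fluorescence change relative to DHT baseline.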
# [7] = target: Nucleoli Translocation, AR (gene 367) (UniProt P10275); assay: UPITT_HCI_U2OS_AR_TIF2_Nucleoli_Agonist: University of Pittsburgh U2OS Androgen Receptor-Transcriptional Intermediary Factor 2 (AR-TIF2) Agonism High Content Imaging Assay for Nucleoli Translocation (AID 2283998; active = hit-call score of the fitted dose curve at least 0.9, where 1 is the maximum)
# In short: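 High-content images quantify nucleolar accumulation of RFP-fused AR in cells also expressing GFP-TIF2; the endpoint is fitted as signal gain versus DMSO controls across final concentrations of 0.195 to 50 uM.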
# [8] = target: Ratio of Nucleoli Translocation and Cytoplasm, AR (gene 367) (UniProt P10275); assay: UPITT_HCI_U2OS_AR_TIF2_Nucleoli_Cytoplasm_Ratio_Antagonist: University of Pittsburgh U2OS Androgen Receptor-Transcriptional Intermediary Factor 2 (AR-TIF2) Antagonism High Content Imaging Assay for Ratio of Nucleoli Translocation and Cytoplasm (AID 2283999; active = hit-call score of the fitted dose curve at least 0.9, where 1 is the maximum;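 also: antagonists lower the DHT-driven ratio of nucleolar to cytoplasmic red signal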)
# In short: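 Compounds were added to U2OS cells carrying red-fluorescent AR and green-fluorescent TIF2, first at 20 uM, with hits confirmed in triplicate and titrated from 0.195 to 50 uM. Nucleolar versus cytoplasmic AR-RFP fluorescence was then quantified by imaging, with analysis relative to DHT.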
# [9] = target: Ratio of Nucleoli Translocation and Cytoplasm, AR (gene 367) (UniProt P10275); assay: UPITT_HCI_U2OS_AR_TIF2_Nucleoli_Cytoplasm_Ratio_Agonist: University of Pittsburgh U2OS Androgen Receptor-Transcriptional Intermediary Factor 2 (AR-TIF2) Agonism High Content Imaging Assay for Ratio of Nucleoli Translocation and Cytoplasm (AID 2284000; active = hit-call score of the fitted dose curve at least 0.9, where 1 is the maximum;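 also: hits raise the red nucleolar to cytoplasm ratio above vehicle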)
# In short: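 Primary screen at 20 uM final (0.2% DMSO), then triplicate confirmation and dose-response from 0.195 to 50 uM final (0.5% DMSO). Cells: U2OS with AR-RFP and TIF2-GFP. Endpoint is the nucleoli/cytoplasm red-fluorescence ratio, gain-of-signal vs DMSO.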
# [10] = TOX21_TR_RXR_BLA_Antagonist_Followup_viability: Viability Assessment in the Tox21 Thyroid Hormone Receptor beta Retinoid X Receptor alpha (RXRa) Antagonism Beta-lactamase (BLA) Follow-Up Assay (AID 2283979; active = hit-call score of the fitted dose curve at least 0.9, where 1 is the maximum)
# In short: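 RXRa-UAS-bla HEK293T cells seeded 2,500/well in phenol red-free DMEM with 2% charcoal-stripped FBS, attached 5 h, then exposed to compounds at 11 concentrations in triplicate for 16 h at 37C/5% CO2. Viability read by CellTiter-Glo ATP luminescence; bidirectional fit versus DMSO.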
# Chain of Nucleoli Translocation, AR (gene 367) (P10275 whole entry, looked up, the tested form may be a part): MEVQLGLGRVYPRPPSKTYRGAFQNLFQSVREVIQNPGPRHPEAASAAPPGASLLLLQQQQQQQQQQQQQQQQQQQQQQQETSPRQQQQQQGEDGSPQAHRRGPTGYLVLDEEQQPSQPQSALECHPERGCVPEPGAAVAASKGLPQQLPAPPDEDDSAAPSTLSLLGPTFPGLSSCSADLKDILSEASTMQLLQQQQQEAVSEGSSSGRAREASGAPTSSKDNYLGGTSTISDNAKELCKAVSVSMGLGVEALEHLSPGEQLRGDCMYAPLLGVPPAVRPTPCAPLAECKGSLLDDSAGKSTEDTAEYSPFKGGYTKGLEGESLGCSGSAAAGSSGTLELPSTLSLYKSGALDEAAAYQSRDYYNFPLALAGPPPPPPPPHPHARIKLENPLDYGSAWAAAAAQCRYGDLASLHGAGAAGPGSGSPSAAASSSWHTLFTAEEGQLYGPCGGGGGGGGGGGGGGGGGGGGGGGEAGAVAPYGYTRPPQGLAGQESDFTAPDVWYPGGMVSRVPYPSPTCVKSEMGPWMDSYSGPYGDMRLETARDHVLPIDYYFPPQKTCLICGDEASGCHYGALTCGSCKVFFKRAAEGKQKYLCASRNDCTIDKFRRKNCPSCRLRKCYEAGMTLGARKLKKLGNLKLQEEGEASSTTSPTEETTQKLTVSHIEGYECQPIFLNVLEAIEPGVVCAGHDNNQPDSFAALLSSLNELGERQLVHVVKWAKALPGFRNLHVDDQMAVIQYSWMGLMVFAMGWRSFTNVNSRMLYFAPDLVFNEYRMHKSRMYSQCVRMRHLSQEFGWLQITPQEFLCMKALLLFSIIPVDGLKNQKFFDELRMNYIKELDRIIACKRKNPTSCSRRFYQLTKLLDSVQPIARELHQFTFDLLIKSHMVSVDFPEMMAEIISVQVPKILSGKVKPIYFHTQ
# Chain of Ratio of Nucleoli Translocation and Cytoplasm, AR (gene 367) (P10275 whole entry, looked up): as the sequence (P10275 whole entry, looked up, the tested form may be a part) above
smiles,measurement,setting,value
O=C(O)c1cccc(C[C@@H]2COc3ccc(OCc4nc5cc(F)ccc5s4)cc3[C@@H]2O)c1,outcome,[1],inactive
same,AC50,[2],25 µM (active)
same,outcome,[3],inactive
Cc1ncc([C@@H](CCCCCCc2ccc3c(n2)NCCC3)CC(=O)O)cn1,outcome,[4],inactive
same,outcome,[5],inactive
OC(CCl)CCl,outcome,[4],inactive
same,outcome,[5],inactive
CCCCCCCCCCCCCCCCOS(=O)(=O)O,AC50,DIO1 (gene 1733),44.5 µM (active)
same,outcome,[6],inactive
CCCCC(CC)C(=O)OCCOCCOCCOC(=O)C(CC)CCCC (stereo not given),outcome,[6],inactive
same,outcome,[7],inactive
same,outcome,[8],inactive
same,outcome,[9],inactive
same,outcome,[4],inactive
same,outcome,[5],inactive
O=C1CN(N=Cc2ccc([N+](=O)[O-])o2)C(=O)N1,outcome,[1],inactive
same,AC50,[2],12.7 µM (active)
same,AC50,[3],46.8 µM (active)
Cc1nccn1-c1ccc(Sc2cccc(C3(C(N)=O)CCOCC3)c2)cc1,outcome,[10],inactive
same,AC50,[1],9.2 µM (active)
same,AC50,[2],5.55 µM (active)
same,AC50,[3],13.2 µM (active)
NC(=O)NN=Cc1ccc([N+](=O)[O-])o1,AC50,[1],50 µM (active)
same,outcome,[2],inactive
same,AC50,[3],50 µM (active)
Cc1nc(-c2ccccn2)ncc1C(=O)Nn1cc(C)c2cc(F)ccc21,outcome,[6],inactive
same,outcome,[9],inactive
CCOc1ccc2[nH]cc(C(=O)NCc3ccccc3)c(=O)c2n1,outcome,[1],inactive
same,outcome,[2],inactive
same,outcome,[3],inactive
CCCCCCCC1CCC(=O)O1 (stereo not given),AC50,[1],46.4 µM (active)
same,outcome,[2],inactive
same,outcome,[3],inactive
same,outcome,[4],inactive
same,outcome,[5],inactive
c1ccc2cc3ccccc3cc2c1,AC50,[4],0.003 µM (active)
same,AC50,[5],0.003 µM (active)
CCN(CC)C(=S)SSC(=S)N(CC)CC,AC50,[6],19.8 µM (active)
same,AC50,[7],50 µM (active)
same,AC50,[8],11.7 µM (active)
same,AC50,[9],64.4 µM (active)
same,outcome,[1],inactive
same,outcome,[2],inactive
same,outcome,[3],inactive
O=C(NO)C1(NS(=O)(=O)c2ccc(Oc3ccc(F)cc3)cc2)CCOCC1,AC50,[1],39.2 µM (active)
same,AC50,[2],31.2 µM (active)
same,outcome,[3],inactive
CC[C@H](C)C(=O)O[C@H]1C[C@H](O)C=C2C=C[C@H](C)[C@H](CC[C@@H](O)C[C@@H](O)CC(=O)O)[C@H]21,outcome,[4],inactive
same,outcome,[5],inactive
CCc1ccc(O)c(C(C)(C)C)c1,outcome,[1],inactive
same,outcome,[2],inactive
same,outcome,[3],inactive
same,AC50,[4],0.679 µM (active)
same,AC50,[5],0.672 µM (active)
CCCCOC(=O)c1ccccc1,outcome,[6],inactive
same,outcome,[7],inactive
same,outcome,[9],inactive
FC(F)C(F)(F)COCC1CO1 (stereo not given),AC50,DIO1 (gene 1733),19.8 µM (active)
O=S(=O)(O)c1ccc(N=Nc2c(O)ccc3cc(S(=O)(=O)O)ccc23)cc1,outcome,[4],inactive
same,outcome,[5],inactive
OCc1ccccc1,outcome,[6],inactive
same,outcome,[8],inactive
same,outcome,[4],inactive
same,outcome,[5],inactive
COc1cc(C(C)C)c2c(c1)S(=O)(=O)N(COc1cc(=O)n3cccc(OCCN4CCCCC4)c3n1)C2=O,AC50,[6],5.14 µM (active)
same,outcome,[7],inactive
same,outcome,[8],inactive
same,outcome,[9],inactive
same,outcome,[4],inactive
same,outcome,[5],inactive
